A selection: hits, their analogues and other compounds. The true share with any hit is near 2.6%.
TWEAK Fn14 block – inhibitors of TWEAK-Fn14 interaction signaling; TWEAK-stimulated Fn14 reporter cells, luciferase luminescence, 8 h; inhibition, % at 10 µM; 360,000 compounds, 2% hits; in the data active = inhibition above about 50%
EWS-Fli block – inhibitors of EWS/Fli oncoprotein transcriptional activity. A673 NR0B1-luciferase reporter, viability-normalised. inhibition, % at 12.6 µM. 350,000 compounds, 0.67% hits. AID 651661;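 active = mean inhibition of at least 50% after viability correction, with every replicate also passing that limit; inconclusive = mean reaches 50% but only one of two replicates passes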;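 also: firefly luciferase signal divided by Alamar Blue viability fluorescence both relative to DMSO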
LMP1 NFkB inh – reduces LMP1-driven NF-kappaB luciferase signal; LMP1-induced NF-kappaB luciferase reporter cells, luminescence; inhibition, % at 12.5 µM; 350,000 compounds, 0.69% hits; in the data active = inhibition above about 41%; inconclusive = no clear call, values can overlap the other calls;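 also: 0% = neutral control wells and 100% = reference inhibitor control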
TROY NFkB inh – TROY signaling inhibition | AID 1347056 | inhibition, % at 10 µM | 360,000 compounds, 0.98% hits | Q293 LMP1-TROYcd NF-kB luciferase reporter, 4 h;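 active = compounds whose plate-normalised and pattern-corrected inhibition of the luciferase reporter signal at the single screening dose is 50% or more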
LGR2 antag – Drosophila LGR2 receptor signaling inhibition | HEK293 LGR2, CRE-luciferase, bursicon-stimulated, 4 h | inhibition, % at 9.99 µM | 380,000 compounds, 0.35% hits;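 active = drop in luminescence signal, shown as inhibition above about 50% in the replicate tests, limit read from the data, passing the limit was not always enough; inconclusive = probably only some replicates passing the limit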;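 also: agonist challenge used bursicon conditioned medium at about half maximal strength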
Numbers without * were called inactive; ? = inconclusive; . = no result shown.

SMILES | TWEAK Fn14 block | EWS-Fli block | LMP1 NFkB inh | TROY NFkB inh | LGR2 antag
CCOC(=O)N1CCC(n2c(=S)[nH]c3ccccc3c2=O)CC1 | 17 | . | 66* | 3 | -41
O=C(CSc1nnc(SCc2ccccc2Cl)s1)N/N=C/c1c[nH]c2ccccc12 | 64* | . | 12 | 23 | -38
Oc1ccc(Nc2nc(NCC3CCCO3)c3ccccc3n2)cc1 (stereo not drawn) | 8 | . | -1 | -42 | .
COc1cc2cc(C(=O)Nc3ccc4c(c3)OCCO4)[nH]c2cc1OC | 93* | . | 45* | 77* | 23
CN(C)C(=O)c1ccc(-c2ccccc2[C@H]2[C@H](C#N)N(C(=O)C3CCCC3)[C@H]2CO)cc1 | . | 5 | . | . | 15
CCC(C)(C)c1ccc(Oc2ccc(N)cc2)cc1 | 101* | 65* | 51* | 89* | .
O=C(O)CCCN1C(=O)/C(=C\c2ccccc2OCc2ccccc2)SC1=S | -6 | -4 | 4 | 56* | 11
O=C(C[C@@H]1C[C@@H]2c3cc(NC(=O)Nc4ccccc4F)ccc3O[C@@H]2[C@@H](CO)O1)NCc1cc(F)ccc1F | . | -5 | . | . | -3
CC(=O)c1c(NCCc2ccccc2)nc(=S)n(-c2ccccc2)c1C | -21 | 30 | 2 | -4 | 71*
Nc1ccc2ccc(NS(=O)(=O)N3CCCCC3)cc2c1 | . | 56* | . | . | 0
CN(c1ccccc1)S(=O)(=O)c1ccc(NC(=O)c2ccc(-c3ccccc3)cc2)cc1 | 54* | 7 | 24 | 36 | 19
CC(=O)c1ccc(OCCCC(=O)Nc2ccc(C)c(S(=O)(=O)N3CCCCC3)c2)cc1 | 51* | 9 | 18 | 36 | -8
O=C(C[C@H]1CC[C@H]2[C@@H](COC[C@@H](O)CN2Cc2ccc(Cl)cc2)O1)NCCc1ccccc1 | . | 1 | . | . | 0
CO[C@H]1CN(C)C(=O)c2ccc(NS(C)(=O)=O)cc2OC[C@H](C)N(Cc2cccnc2)C[C@H]1C | . | -1 | . | . | 4
Cc1ccc(-c2ccc3c(c2)O[C@@H](CN(C)Cc2ccc(C(=O)O)cc2)[C@@H](C)CN([C@H](C)CO)S3(=O)=O)cc1 | . | 10 | . | . | -6
CN(C(=O)c1cccc(NC(=O)Cc2ccc(NC(=O)C3CCCN(C(=O)CCc4ccccc4)C3)cc2)c1)C1CCCC1 (stereo not drawn) | 53* | 5 | 21 | 47 | 16
C[C@H]1CN([C@@H](C)CO)C(=O)c2cc(NC(=O)Cc3ccccc3)ccc2O[C@H]1CN(C)S(=O)(=O)c1cccs1 | . | 6 | . | . | 7
O=c1cc(Nc2ccc3c(c2)OCCO3)[nH]c(=O)n1-c1ccc(Cl)cc1 | 72* | 1 | 10 | 64* | 14
CCOC(=O)c1sc(NC(=O)c2cc(-c3ccccc3)nc3ccccc23)c(C#N)c1C | 62* | . | 25 | 63* | .
CC(C)CN1CCN(C(=O)COC(=O)c2ccc(S(C)(=O)=O)c([N+](=O)[O-])c2)CC1 | 80* | 34 | . | 21 | 23
CCOC(=O)c1[nH]c2ccccc2c1NC(=O)c1ccc(Br)o1 | 66* | 6 | -2 | -5 | 12
Cc1ccc(S(=O)(=O)N[C@H]2CC[C@H](CCn3cc(C4CCCC4)nn3)O[C@H]2CO)cc1 | . | -3 | . | . | 0
C/C=C/c1cnc2c(c1)C(=O)N([C@H](C)CO)C[C@@H](C)[C@@H](CN(C)C(=O)NC1CCCCC1)O2 | . | -8 | . | . | 4
COCCCn1cnnc1SCC(=O)Nc1ccc(S(=O)(=O)N2CCCC2)cc1 | -22 | . | 60* | -10 | .
COc1ccc(N(C)S(=O)(=O)c2cccc(C(=O)OCC(=O)c3c(N)n(C)c(=O)n(C)c3=O)c2)cc1 | 71* | 1 | 16 | 65* | 33
SMILES | TWEAK Fn14 block | EWS-Fli block | LMP1 NFkB inh | TROY NFkB inh | LGR2 antag
Cc1cc(/C=C(\C#N)C(=O)Nc2ccccc2)c(C)n1-c1ccc(C(=O)O)cc1 | -7 | 2 | -2 | 8 | -10
Cc1nnnn1/C(=C\c1ccccc1)C(=O)OCC(=O)Nc1ccc(Cl)cc1F | 70* | 45 | -4 | 65* | -5
Cc1cccc(/C(N)=N/OC(=O)c2ccc(Br)o2)c1 | -41 | . | -28 | -53 | -29
O=C(N[C@@H]1CC[C@H](CCNS(=O)(=O)c2ccc(F)cc2)O[C@@H]1CO)c1cccnc1 | . | -5 | . | . | -1
Cc1ccc(S(=O)(=O)N(C)C[C@H]2Oc3ccc(NC(=O)Nc4ccc5c(c4)OCO5)cc3C(=O)N([C@@H](C)CO)C[C@@H]2C)cc1 | . | -5 | . | . | 13
CSc1ccccc1OCc1cc(C(=O)NC2CCOC(C)(C)C2)no1 (stereo not drawn) | 1 | -17 | -17 | -18 | 2
CCOC(=O)CSc1n[nH]c(NC(=O)c2ccc(F)cc2)n1 | 50* | . | 9 | 5 | .
O=C(c1cc(-c2ccc(Cl)c(Cl)c2)on1)N1CCOCC1 | -13 | -112 | -27 | -26 | -76
c1coc(-c2nc(-c3ccco3)c(-c3ccco3)nc2-c2ccco2)c1 | 81* | . | -4 | 4 | 15
COc1cc(C(C)=O)ccc1OCC(O)CN1CCN(c2ccccn2)CC1 (stereo not drawn) | 108* | 10 | 2 | -8 | 8
O=C1OC(c2ccc3ccccc3c2O)(c2ccc3ccccc3c2O)c2ccccc21 | 95* | -35 | -9 | 66* | -28
Cc1[nH]c2ccccc2c1C(=O)CSc1nc2cc(S(=O)(=O)N3CCCCC3)ccc2o1 | 55* | . | 13 | -11 | .
Nc1nc(N)c2cc([N+](=O)[O-])ccc2n1 | -9 | 4 | -3 | 2 | -10
CCN1CCN(Cc2ccc(NC(=O)c3ccc(C)c(NC(=O)c4ccc5n[nH]nc5c4)c3)cc2C(F)(F)F)CC1 | -2 | 2 | 36 | -1 | 8
O=C(c1ccccc1F)N1CC[C@@H]2[C@H](CO)Nc3ccc(-c4cccc(F)c4)cc3[C@@H]21 | . | -6 | . | . | -5
COc1ccc(CNC(=O)C[C@@H]2CC[C@H](NC(=O)Nc3ccc4c(c3)OCO4)[C@@H](CO)O2)cc1 | . | -18 | . | . | 13
COc1ccc2oc(=O)c(C(=O)Nc3cccc(C(C)=O)c3)cc2c1 | -41 | -59 | 0 | -26 | -41
CC(=O)c1ccc(N2CCC(C)CC2)c(F)c1 | -4 | -24 | 1 | -10 | .
COc1ccc(NC(=O)N2C[C@@H](O)COC[C@H]3O[C@H](CC(=O)NCc4ccncn4)CC[C@@H]32)cc1 | . | -12 | . | . | -1
CCO[C@H]1OC(C(=O)NCc2nc3ccccc3[nH]2)=C[C@@H](c2ccccc2)[C@@H]1CCCO | 14 | 4 | -4 | -11 | 14
CC(C)(C)NS(=O)(=O)c1cc(C(=O)Nc2sccc2C#N)ccc1Cl | 52* | . | 3 | 40 | 22
COc1ccc(-c2nsc3c(N4CCCCC4C)ncnc23)cc1 (stereo not drawn) | 98* | 83* | 73* | 91* | 95*
C[C@@H]1CN([C@@H](C)CO)C(=O)c2cccc(NS(=O)(=O)c3ccccc3)c2O[C@@H]1CN(C)S(=O)(=O)c1cccs1 | . | 44 | . | . | -7
O=C(NC1CCCC1)C(c1cccs1)N(Cc1ccco1)C(=O)c1csnn1 (stereo not drawn) | 13 | . | 0 | -5 | .
C[C@H]1CN([C@@H](C)CO)C(=O)c2cc(C#CC3CCCC3)cnc2O[C@@H]1CN(C)C(=O)c1ccncc1 | . | -16 | . | . | 6
CC(C)C[C@@H]1COCn2nncc2CCCC(=O)N1 | . | -5 | . | . | 6
COc1ccc(NC(=O)C2CCCN2S(=O)(=O)c2cccc3nsnc23)c(OC)c1 (stereo not drawn) | 70* | . | 3 | 3 | .
C[C@@H]1CCCCO[C@@H](CN(C)S(C)(=O)=O)[C@H](C)CN([C@H](C)CO)C(=O)c2cc(NS(=O)(=O)c3ccccc3)ccc2O1 | . | -15 | . | . | -9
Cc1ccc(C(=O)c2sc(Nc3ccccc3)c(C#N)c2N)cc1 | 17 | . | -6 | 4 | -20
C=CCn1c(C)cc(C(=O)Cn2nc(C(=O)O)c3ccccc3c2=O)c1C | 55* | -91 | -9 | 35 | -27

Assay outcomes from PubChem BioAssay.
